Source: PubChem
Shown are actives, neighbours in structure and some others; about 5.4% of the full set was active somewhere.
12-hLO inh: inhibitors of human 12-lipoxygenase (ALOX12); AID 1452; Potency, µM (titrated, usually from 57.1 µM), most hits filed as inhibitors; purified 12-hLO, xylenol orange hydroperoxide absorbance; 0.12% of 150,000 active; note: nearly all actives have a fitted effect of over 55% in size
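150 nM 12hLO, 25 mM Hepes pH 7.0 + 0.01% Triton X-100; cpd preinc 15 min RT; 40 uM arachidonic acid, 30 min RT; Fe-XO 30 min; A573/A405 ratio as read-out.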
IMPase cell inh: cell-permeable inhibitors of inositol monophosphatase (IMPase). P97697. CHO-M1 cells, IP1 accumulation, HTRF TR-FRET ratio. inhibition (IP1 accumulation), % at 46.1 µM. 120,000 tested, under 10 active; active = well fitted curve in the direction sought with a large enough effect in the signal ratio, not every such curve was filed as active; inconclusive = small, poorly fitted or top-dose-only effect, or a change in a side signal; inactive = no such curve, though single readings can be large or run the other way; the % refers to the signal ratio;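 note: cells stimulated with carbachol in lithium chloride buffer; higher means more IMPase inhibition seen as more IP1 and lower FRET ratio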
Target sequence (P97697 whole entry, looked up): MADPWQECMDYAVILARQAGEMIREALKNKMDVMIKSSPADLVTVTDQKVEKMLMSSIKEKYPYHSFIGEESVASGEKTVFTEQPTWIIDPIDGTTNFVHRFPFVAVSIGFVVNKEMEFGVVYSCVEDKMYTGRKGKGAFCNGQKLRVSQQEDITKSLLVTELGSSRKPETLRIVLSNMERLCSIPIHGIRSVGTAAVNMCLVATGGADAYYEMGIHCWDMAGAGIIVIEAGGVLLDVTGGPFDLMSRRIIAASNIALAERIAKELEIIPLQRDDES
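The IP-One HTRF competitive assay in carbachol-stimulated CHO-M1 cells quantifies cellular IP1. Compounds spanned up to 46 uM final, and activity is expressed as AC50 from concentration-response fits of the ratio and donor data.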
HPGD inh: HPGD (human) dehydrogenase inhibition. Potency, µM, actives largely listed as inhibitors. AID 894. purified HPGD, NADH fluorescence kinetic, PGE2 substrate. 4.3% of 150,000 active. P15428; active = well fitted inhibition curve with a large enough effect, not every such curve was filed as active; inconclusive = small, poorly fitted or top-dose-only effect, or another doubt; inactive = no such curve, though single readings can be large or run the other way
Target sequence (P15428 whole entry, looked up): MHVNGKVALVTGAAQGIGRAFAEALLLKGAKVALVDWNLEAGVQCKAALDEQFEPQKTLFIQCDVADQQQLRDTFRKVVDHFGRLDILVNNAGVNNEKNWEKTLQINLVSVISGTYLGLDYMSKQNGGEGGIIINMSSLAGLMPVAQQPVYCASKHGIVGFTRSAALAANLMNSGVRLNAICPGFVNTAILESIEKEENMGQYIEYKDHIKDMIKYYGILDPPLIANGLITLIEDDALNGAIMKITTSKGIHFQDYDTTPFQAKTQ
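20 nM HPGD preincubated 15 min at room temperature with compound in 50 mM Tris-HCl pH 8, 0.01% Tween 20. Started with 1 mM NAD+ and 30 uM prostaglandin E2; NADH fluorescence (360/450 nm) read 5 times over 30-s intervals, last minus first.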
IMPase Li inh: membrane-permeable IMPase blocker, potentiated with lithium | CHO-M1 cells, IP1 TR-FRET (IP-One), carbachol + lithium | Potency, µM (series often up to 59.4 µM), actives largely listed as inhibitors | 0.35% of 210,000 active | AID 1457;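 note: IP1 builds up when IMPase is blocked and the TR-FRET signal falls; nearly all actives have a fitted effect of over 50% in size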
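CHO cells stably expressing M1 receptor (2000/well, cultured 16–30 h) treated 30 min at 37C with compound plus low lithium. Cytosolic IP1 by TR-FRET (665/620 ratio and 620 channel) after 10 min lysis; AC50 by Hill fit.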
15-hLO-2 inh: blocks human 15-lipoxygenase 2 activity; O15296; purified 15hLO-2, xylenol orange hydroperoxide absorbance; Potency, µM (doses to about 57.1 µM), actives largely listed as inhibitors; 0.56% of 110,000 active; AID 881; note: nearly all actives have a fitted effect of over 60% in size
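Read-out: hydroperoxide product oxidises ferrous iron, measured as xylenol orange complex via the 573-to-405 nm absorbance ratio after 30 min. Reaction: 50 nM enzyme, 15 min compound preincubation, 45 uM arachidonic acid, 90 min RT, Hepes pH 7.5 with Triton X-100.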
PNC assembly inh: inhibitors of perinucleolar compartment assembly; PC3M PTB-GFP, PNC prevalence imaging, 16 h; hits give low values; 3.1% of 140,000 active; activity change (PNC), negative = inhibition, % at 10 µM;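 active = readout at or below -70, meaning at least 70% loss of cells showing the perinucleolar compartment, a nuclear body marking cancer cells; inconclusive = readout between -30 and a set limit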
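Compounds are pinned in duplicate onto adhered PC3M cells stably expressing GFP-tagged PTB and incubated 16 h at 37 C. Cells are then fixed, nuclei stained with Hoechst, and PNC-positive cells counted.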
A number is an active result; [ ] = dose if it differs, or a comment. Unless noted, calls come from the whole dose curve; as a rule, active = well fitted curve in the direction sought with a large enough effect; inconclusive = small, poorly fitted or top-dose-only effect, or another doubt; inactive = no such curve, though single readings can be large; an effect the other way counts as inactive or inconclusive.

Results for O=C1NC(=S)/C(=C\c2ccc(-c3ccccc3Cl)o2)S1 ?
12-hLO inh: inactive; HPGD inh: 15.8µM; IMPase Li inh: inactive; PNC assembly inh: inactive

What do the screens show for `CC1CCc2c(sc(NC(=O)C3c4ccccc4Oc4ccccc43)c2C(=O)OC(C)C)C1` (stereo not given)?
IMPase cell inh: inactive

How did O=C1c2sc3nc4n(c(=O)c3c2CCC1Br)CCCCC4 (stereo not given) do in these assays?
12-hLO inh: inactive; IMPase cell inh: inactive; HPGD inh: 13µM; IMPase Li inh: inactive; 15-hLO-2 inh: inconclusive; PNC assembly inh: inactive

What do the screens show for `COc1ccccc1/C=C/C=C1\Oc2c(ccc(O)c2CN2CCN(CCO)CC2)C1=O`?
12-hLO inh: inactive; HPGD inh: 16µM; IMPase Li inh: inactive; PNC assembly inh: inactive

Results for Cc1[nH]n(-c2ccc(Cl)cc2)c(=O)c1/C=N/c1nnc(-c2ccccc2)s1 ?
12-hLO inh: inactive; HPGD inh: 28µM; IMPase Li inh: inactive; PNC assembly inh: inactive

Results for CC(C)c1ccc(C(=O)NCCCN(C)C)cc1 ?
12-hLO inh: inactive; HPGD inh: 14µM; IMPase Li inh: inactive; PNC assembly inh: inconclusive

How did Cc1noc(C)c1-c1cc(NC2CCNCC2)ncn1 do in these assays?
IMPase Li inh: inactive; 15-hLO-2 inh: inactive

How did NCCC[C@@H](CC(=O)N[C@@H]1CCCC[C@H]1C(=O)N[C@H](CC(=O)N[C@@H](CCC(=O)O)CC(=O)O)Cc1ccccc1)NC(=O)C[C@H](CO)NC(=O)[C@@H]1CNCC[C@H]1N do in these assays?
12-hLO inh: inactive; HPGD inh: inactive; IMPase Li inh: inactive

What do the screens show for `CCCC(=O)Nc1ccc(Oc2ccc(NC(=O)CCC)cc2)cc1`?
12-hLO inh: inactive; IMPase cell inh: inactive; HPGD inh: inactive; IMPase Li inh: inactive; PNC assembly inh: -100.0

What do the screens show for `COCCOC(=O)c1c(C)n(S(=O)(=O)c2ccc(C)cc2)c2ccc(NS(=O)(=O)c3ccc(C)cc3)cc12`?
IMPase cell inh: inactive

How did COc1ccc(-c2nnc3ccc(SC(C(C)=O)C(C)=O)nn23)cc1OC do in these assays?
12-hLO inh: inactive; IMPase cell inh: inactive; HPGD inh: 14.1µM; IMPase Li inh: inactive; 15-hLO-2 inh: inactive; PNC assembly inh: inactive

What do the screens show for `CCOC(=O)C1=C(C)NC(=O)NC1c1ccc2c(c1)OCCO2` (stereo not given)?
12-hLO inh: inactive; IMPase cell inh: inactive; HPGD inh: inactive; IMPase Li inh: inactive; 15-hLO-2 inh: inactive; PNC assembly inh: -100

How did O=c1/c(=C\c2cccnc2)sc2nc3ccccc3n12 do in these assays?
12-hLO inh: inactive; IMPase cell inh: inactive; HPGD inh: inactive; IMPase Li inh: inactive; 15-hLO-2 inh: inactive; PNC assembly inh: inactive

What do the screens show for `C=CC1=C2C=C(C3CC3)N(CCCOC(C)C)C=C2C(=O)C(C)(OC(=O)c2ccco2)C1=O` (stereo not given)?
12-hLO inh: inactive[11.4 µM]; HPGD inh: inactive; IMPase Li inh: inactive

Results for Cc1sc2nc3n(c(=O)c2c1C)NC(=O)CC3 ?
12-hLO inh: inactive; IMPase cell inh: inactive; HPGD inh: inactive; IMPase Li inh: inactive; PNC assembly inh: -100

How did COc1ccc(-n2nnnc2SCC(=O)c2ccc(O)c(O)c2)cc1 do in these assays?
12-hLO inh: inconclusive; IMPase cell inh: inactive; HPGD inh: 25µM; IMPase Li inh: inactive; 15-hLO-2 inh: inactive[2.29 µM]; PNC assembly inh: inactive

What do the screens show for `Cc1cc(SCC(=O)c2cccs2)nc2ccccc12`?
12-hLO inh: inactive; IMPase cell inh: inactive; HPGD inh: 4.47µM; IMPase Li inh: inactive; PNC assembly inh: inconclusive

What do the screens show for `COc1ccccc1[C@H]1C(c2ccccc2)=NN(c2ccccc2)[C@@H]1CO`?
12-hLO inh: inactive[0.00818 µM]; HPGD inh: inconclusive; IMPase Li inh: 25.1µM; 15-hLO-2 inh: inactive[0.0915 µM]

Results for CCOC(=O)c1c(NC(=O)c2cccs2)sc(CC)c1-c1cccs1 ?
12-hLO inh: inactive; IMPase cell inh: inactive; HPGD inh: inconclusive; IMPase Li inh: inactive; 15-hLO-2 inh: inactive; PNC assembly inh: inconclusive

How did Cc1cc(C(=O)CN2CC(C)OC(C)C2)c(C)n1-c1ccccc1 (stereo not given) do in these assays?
12-hLO inh: inactive; IMPase cell inh: inactive; HPGD inh: inactive; IMPase Li inh: inactive; 15-hLO-2 inh: inactive; PNC assembly inh: inactive

What do the screens show for `Cc1ccccc1-c1cc(C(=O)Nc2nc3c(s2)CCCC3)c2ccccc2n1`?
12-hLO inh: inactive; IMPase cell inh: inactive; HPGD inh: inconclusive; IMPase Li inh: inactive; 15-hLO-2 inh: inactive; PNC assembly inh: -100

How did O=C(CN1CCCC1)Nc1ccc(Oc2ccc(NC(=O)CN3CCCC3)cc2)cc1 do in these assays?
12-hLO inh: inactive; IMPase cell inh: inactive; HPGD inh: 25.1µM; IMPase Li inh: inactive; 15-hLO-2 inh: inactive; PNC assembly inh: inactive

How did O=C(C1CCCN(Cc2cccs2)C1)N1CCCCCC1 (stereo not given) do in these assays?
12-hLO inh: inactive; IMPase cell inh: inactive; 15-hLO-2 inh: inactive; PNC assembly inh: inactive

What do the screens show for `CCOc1ccc(OCc2ccc(C(=O)N3CCCC(C)C3)cc2)cc1` (stereo not given)?
IMPase Li inh: inactive

What do the screens show for `CCC(OC(=O)c1nsc(Cl)c1Cl)C(=O)NCc1cccs1` (stereo not given)?
12-hLO inh: inactive; IMPase cell inh: inactive; HPGD inh: 25µM; IMPase Li inh: inactive; PNC assembly inh: inactive

How did Nc1cc(S(=O)(=O)O)ccc1O do in these assays?
12-hLO inh: inactive; HPGD inh: inactive; IMPase Li inh: inactive; 15-hLO-2 inh: inactive

How did O=C(OCc1ccc(F)cc1)c1ccc2c(c1)-c1ccccc1C2=O do in these assays?
12-hLO inh: inactive; IMPase cell inh: inactive; HPGD inh: inactive; IMPase Li inh: inactive; 15-hLO-2 inh: inactive; PNC assembly inh: inactive

How did COc1ccc(C(=O)N2CCCc3ccccc32)cc1 do in these assays?
12-hLO inh: inactive; IMPase cell inh: inactive; HPGD inh: inactive; IMPase Li inh: inactive; 15-hLO-2 inh: inactive; PNC assembly inh: inconclusive

How did CCSc1nc(-c2ccccc2)nc(C(Cl)Cl)n1 do in these assays?
12-hLO inh: inactive; IMPase cell inh: inactive; HPGD inh: inactive; IMPase Li inh: inactive; PNC assembly inh: inactive

Results for COc1ccc(NCc2nc3ccccc3n2CCOc2ccc(C)cc2)cc1 ?
12-hLO inh: inactive; HPGD inh: inactive; IMPase Li inh: inactive; PNC assembly inh: -113

Results for O=C(CCSc1nnc2ccc3ccccc3n12)Nc1ccc(F)cc1 ?
12-hLO inh: inactive; IMPase cell inh: inconclusive; HPGD inh: inconclusive; IMPase Li inh: 11.2µM; 15-hLO-2 inh: inactive; PNC assembly inh: inactive

How did O=C(Oc1ccccc1)c1ccc(COC(=O)c2cnccn2)cc1 do in these assays?
12-hLO inh: inactive; IMPase cell inh: inactive; HPGD inh: inactive; IMPase Li inh: inactive; 15-hLO-2 inh: inactive; PNC assembly inh: inconclusive

How did CC(=O)N(C)c1ccc(NC(=O)c2ccccc2C(=O)O)cc1 do in these assays?
12-hLO inh: inactive; IMPase cell inh: inactive; HPGD inh: inactive; IMPase Li inh: inactive; 15-hLO-2 inh: inactive; PNC assembly inh: -117
